# Structures can show the parent of a compound that is named as a salt. ± gives the standard deviation of the averaged measurements.
# Columns and labels:
# Assay in all cases: growth (OD600 after 10 h); higher = more growth (less inhibition)
# [1] = test system: E. coli TESEC Alr+ wild-type control; details: compound 0.1 mM; raw OD600 reference: median of DMSO wells 0.241, cell-free background 0.041
# Procedure: (§1)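 TESEC Mtb Alr E. coli, or the Alr+ wild-type control, in 384-well plates with Prestwick library compounds at 0.1 mM and 1% DMSO, across arabinose induction levels of 1E3 to 1E7 nM. Growth is read as OD600 after 10 h at 37 °C in triplicate biological replicates.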
# [2] = test system: E. coli TESEC Mtb Alr; details: compound 0.1 mM
# Procedure: as §1
# [3] = test system: E. coli TESEC Mtb Asd; details: compound 0.1 mM
# Procedure: (§2)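 TESEC E. coli strains in which the native enzyme is deleted and replaced by arabinose-inducible Mtb Asd, DapB, CysH or TrpD, each grown in its selective medium. Strains were screened against the Prestwick library at 0.1 mM and 1% DMSO in 384-well format at low and high arabinose induction. Growth is read as OD600 after 10 h in triplicate.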
# [4] = test system: E. coli TESEC Mtb DapB; details: compound 0.1 mM
# Procedure: as §2
# [5] = test system: E. coli TESEC Alr+ wild-type control; details: compound 0.1 mM; raw OD600 reference: median of DMSO wells 0.49, cell-free background 0.052
# Procedure: (§3)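 TESEC Mtb Alr E. coli (ΔaraC ΔtolC ΔentC Δalr ΔdadX, arabinose-inducible Mtb Alr) or the Alr+ wild-type control strain, grown in defined M9-fructose medium without D-alanine in 96-well plates with Prestwick library compounds at 0.1 mM and 1% DMSO. Low Alr induction is 0.1 µM arabinose and high induction is 10 mM arabinose.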
# [6] = test system: E. coli TESEC Mtb Alr; details: compound 0.1 mM; remark: listed apart in the source
# Procedure: as §3
# [7] = arabinose 1000 nM, raw OD600 reference: median of DMSO wells 0.294, cell-free background 0.041
# [8] = arabinose 10000 nM, raw OD600 reference: median of DMSO wells 0.264, cell-free background 0.041
# [9] = arabinose 100000 nM, raw OD600 reference: median of DMSO wells 0.201, cell-free background 0.041
# [10] = arabinose 1000000 nM, raw OD600 reference: median of DMSO wells 0.193, cell-free background 0.041
# [11] = arabinose 10000000 nM, raw OD600 reference: median of DMSO wells 0.146, cell-free background 0.041
# [12] = arabinose induction (level): High, raw OD600 reference: median of DMSO wells 0.331, cell-free background 0.041
# [13] = arabinose induction (level): Low, raw OD600 reference: median of DMSO wells 0.417, cell-free background 0.041
# [14] = arabinose induction (level): High, raw OD600 reference: median of DMSO wells […], cell-free background 0.041
# [15] = arabinose induction (level): Low, raw OD600 reference: median of DMSO wells 0.227, cell-free background 0.041
# [16] = arabinose 100 nM, raw OD600 reference: median of DMSO wells 0.413, cell-free background 0.052
# [17] = arabinose 10000000 nM, raw OD600 reference: median of DMSO wells […], cell-free background 0.052
SMILES,growth [1],"growth [2, 7]","growth [2, 8]","growth [2, 9]","growth [2, 10]","growth [2, 11]","growth [3, 12]","growth [3, 13]","growth [4, 14]","growth [4, 15]",growth [5],"growth [6, 16]","growth [6, 17]"
C[C@H](O)C(=O)Nc1c(I)c(C(=O)NC(CO)CO)c(I)c(C(=O)NC(CO)CO)c1I [Iopamidol],0.261 ± 0.011,0.323 ± 0.014,0.287 ± 0.012,0.217 ± 0.0049,0.195 ± 0.0084,0.166 ± 0.0031,0.443 ± 0.035,0.396 ± 0.035,0.221 ± 0.0036,0.249 ± 0.028,0.465 ± 0.036,0.397 ± 0.022,0.338 ± 0.011
C[N+](C)(CCOc1ccccc1)Cc1ccccc1.O=C([O-])c1cc2ccccc2cc1O [Bephenium hydroxynaphthoate],0.175 ± 0.0073,0.266 ± 0.017,0.207 ± 0.0049,0.203 ± 0.0078,0.104 ± 0.0033,0.134 ± 0.0047,0.486 ± 0.047,0.365 ± 0.069,0.176 ± 0.046,0.216 ± 0.019,0.509 ± 0.023,0.381 ± 0.016,0.263 ± 0.0088
CC1(C)S[C@@H]2[C@H](NC(=O)[C@H](N)c3ccccc3)C(=O)N2[C@H]1C(=O)O [Ampicillin trihydrate],0.235 ± 0.0072,0.279 ± 0.011,0.253 ± 0.013,0.189 ± 0.024,0.1927 ± 0.0013,0.145 ± 0.0022,0.388 ± 0.056,0.394 ± 0.066,0.205 ± 0.013,0.256 ± 0.051,0.479 ± 0.038,0.4271 ± 0.0036,0.338 ± 0.0045
CNC(=C[N+](=O)[O-])NCCSCc1csc(CN(C)C)n1 [Nizatidine],0.241 ± 0.0083,0.301 ± 0.018,0.274 ± 0.0044,0.21 ± 0.015,0.189 ± 0.0052,0.14 ± 0.0024,0.368 ± 0.033,0.438 ± 0.012,0.205 ± 0.019,0.228 ± 0.025,0.561 ± 0.066,0.408 ± 0.015,0.342 ± 0.01
CO/N=C(\C(=O)N[C@@H]1C(=O)N2C(C(=O)O)=C(COC(C)=O)CS[C@H]12)c1csc(N)n1 [Cefotaxime sodium salt],0.0395 ± 0.00046,0.0388 ± 0.0013,0.0398 ± 0.00026,0.0388 ± 0.0013,0.04017 ± 0.00038,0.04007 ± 0.0004,0.0625 ± 0.0074,0.0606 ± 0.002,0.0632 ± 0.014,0.0489 ± 0.0033,0.0462 ± 0.0019,0.0466 ± 0.0015,0.0529 ± 0.0023
CN(CCCN1c2ccccc2CCc2ccccc21)CC(=O)c1ccc(Cl)cc1 [Lofepramine],0.133 ± 0.0019,0.199 ± 0.0064,0.127 ± 0.0072,0.194 ± 0.0099,0.0713 ± 0.0042,0.159 ± 0.0095,0.27 ± 0.062,0.196 ± 0.025,0.23 ± 0.064,0.227 ± 0.017,0.343 ± 0.013,0.4242 ± 0.0042,0.202 ± 0.017
CCc1nn(CCCN2CCN(c3cccc(Cl)c3)CC2)c(=O)n1CCOc1ccccc1 [Nefazodone HCl],0.0424 ± 0.00076,0.0444 ± 0.0031,0.04017 ± 0.00012,0.0431 ± 0.00062,0.0406 ± 0.00026,0.0473 ± 0.0025,0.0498 ± 0.0029,0.0479 ± 0.0011,0.05113 ± 0.00049,0.0483 ± 0.00036,0.0504 ± 0.00067,0.29 ± 0.2,0.0515 ± 0.001

# From the supplement of paper PMC9262897, “Low-cost anti-mycobacterial drug discovery using engineered E. coli” (Nature Communications, 2022)
